# Measurements from PubChem BioAssay (NCI).
# Compounds without any hit were thinned out: in the full panel of roughly 83,000, 20% have a hit.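 A percent growth of 40 corresponds to 60% growth inhibition; 0 means no net growth; -100 means all cells died. Active threshold: below 10.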 Unmarked numbers belong to inactive results. Activity calls are given as the source filed them.
# Tests used:
# Test in all cases: NCI-60 one-dose screen, 48 h (100 = growth as untreated, 0 = no growth, -100 = all killed)
# Conditions in all cases: 10 µM unless noted
# HCT-15 colon = test system: HCT-15 colon
# HT29 colon = test system: HT29 colon
# SNB-75 CNS = test system: SNB-75 CNS
# SNB-19 CNS = test system: SNB-19 CNS
# U251 CNS = test system: U251 CNS
# PC-3 prostate = test system: PC-3 prostate
# SK-MEL-5 melanoma = test system: SK-MEL-5 melanoma
# UACC-62 melanoma = test system: UACC-62 melanoma
# LOX IMVI melanoma = test system: LOX IMVI melanoma
# SK-MEL-28 melanoma = test system: SK-MEL-28 melanoma
# SK-MEL-2 melanoma = test system: SK-MEL-2 melanoma
# EKVX NSCLC = test system: EKVX NSCLC
# SN12C renal = test system: SN12C renal
# UO-31 renal = test system: UO-31 renal
# TK-10 renal = test system: TK-10 renal
# ACHN renal = test system: ACHN renal
# CAKI-1 renal = test system: CAKI-1 renal
# A498 renal = test system: A498 renal
# CCRF-CEM leukemia = test system: CCRF-CEM leukemia
# MOLT-4 leukemia = test system: MOLT-4 leukemia
SMILES,growth (HCT-15 colon),growth (HT29 colon),growth (SNB-75 CNS),growth (SNB-19 CNS),growth (U251 CNS),growth (PC-3 prostate) [%],growth (SK-MEL-5 melanoma),growth (UACC-62 melanoma),growth (LOX IMVI melanoma),growth (SK-MEL-28 melanoma),growth (SK-MEL-2 melanoma),growth (EKVX NSCLC) [%],growth (SN12C renal),growth (UO-31 renal),growth (TK-10 renal) [%],growth (ACHN renal),growth (CAKI-1 renal) [%],growth (A498 renal) [%],growth (CCRF-CEM leukemia),growth (MOLT-4 leukemia)
CCCCCc1ccc(S(=O)(=O)Nc2ccc3nc(N)oc3c2)cc1,82.5%,89.4%,40.7%,66.3%,71.5%,57.2,4.66% (active),43.7%,36.3%,74.7%,101%,33.2,58.8%,35.8%,84.6,60.3%,51.1,32.6,51.8%,37.1%
N#C/C(=C\c1ccc(-c2cccc(Cl)c2)o1)C(=O)Nc1ncc(Cc2ccc(Cl)cc2)s1,57.6%,70.5%,-3.05% (active),77.4%,16.9%,39.5,89.9%,43%,52.5%,66.8%,97.2%,69.4,35.9%,23.7%,69.9,31.4%,51.6,74.1,43.6%,87.1%
COc1cc(/C=N/NC(=O)c2ccc(-n3cc(-c4ccccc4)nn3)cc2)cc(OC)c1OC,76.2%,47.8%,71.6%,58.9%,48.4%,47.5,57.2%,9.86% (active),36.3%,53.3%,98%,91.1,80%,88.2%,99.2,70.7%,65.3,71.1,55.1%,78.3%
CCn1cc(C(=O)O)c(=O)c2cc(F)c(N3CCN(CC(=O)Nc4ccccc4)C(C)C3)c(F)c21 (stereo not given),101%,108%,86.1%,99.1%,102%,93.2,99.2%,78.2%,88.5%,97%,122%,104,103%,76.5%,108,97.8%,87,73.4,96.7%,107%
O=C(/C=C/C12c3ccccc3C(c3ccccc31)C1C(=O)NC(=O)C12)c1ccc(Cl)cc1Cl (stereo not given),11%,1.07% (active),25.1%,27%,7.87% (active),15.6,36.8%,12.5%,-25.6% (active),4.9% (active),-2.62% (active),36.4,9.38% (active),32.4%,22.4,28.2%,25.5,35.7,-8.25% (active),-0.49% (active)
CN(C)Cc1ccc(NC(=O)c2cncc(C#Cc3cnc(N)c4ncccc34)c2)cc1C(F)(F)F,-50.6% (active),-50.1% (active),82.2%,-8.43% (active),-57.5% (active),92.2,24.8%,45.1%,-79.9% (active),-83.1% (active),40.5%,89.4,69.9%,-82% (active),110,-81.8% (active),83,60.6,-6.13% (active),43.5%
CC/C(=C(/c1ccc(O)cc1)c1ccc(OCCN2CCCCC2)cc1)c1ccc(OC)cc1,20.1%,4.3% (active),74.1%,94.7%,8.72% (active),79.4,88.6%,112%,-40% (active),60.3%,97.4%,87,91.1%,70%,86.6,91.3%,91.2,83.2,42.1%,23%
